In article PMC7826789 (International Journal of Molecular Sciences, 2021):

What was measured:
Details in all cases: Compound Concentration (nM):1000
AAK1 = tested on: AAK1
[1] = tested on: ABL1(E255K)-phosphorylated
[2] = tested on: ABL1(F317I)-nonphosphorylated
[3] = tested on: ABL1(F317I)-phosphorylated
[4] = tested on: ABL1(F317L)-nonphosphorylated
[5] = tested on: ABL1(F317L)-phosphorylated
[6] = tested on: ABL1(H396P)-nonphosphorylated
[7] = tested on: ABL1(H396P)-phosphorylated
[8] = tested on: ABL1(M351T)-phosphorylated
[9] = tested on: ABL1(Q252H)-nonphosphorylated
[10] = tested on: ABL1(Q252H)-phosphorylated
[11] = tested on: ABL1(T315I)-nonphosphorylated
[12] = tested on: ABL1(T315I)-phosphorylated
[13] = tested on: ABL1(Y253F)-phosphorylated
ABL1-nonphosphorylated = tested on: ABL1-nonphosphorylated
ABL1-phosphorylated = tested on: ABL1-phosphorylated
ABL2 = tested on: ABL2
ACVR1B = tested on: ACVR1B
ACVR1 = tested on: ACVR1
ACVR2A = tested on: ACVR2A
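Note: KINOMEscan scanMAX binding as percent activity remaining versus control; lower means stronger binding.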

Compound | Percent Control (AAK1) [%] | Percent Control [1] [%] | Percent Control [2] [%] | Percent Control [3] [%] | Percent Control [4] [%] | Percent Control [5] [%] | Percent Control [6] [%] | Percent Control [7] [%] | Percent Control [8] [%] | Percent Control [9] [%] | Percent Control [10] [%] | Percent Control [11] [%] | Percent Control [12] [%] | Percent Control [13] [%] | Percent Control (ABL1-nonphosphorylated) [%] | Percent Control (ABL1-phosphorylated) [%] | Percent Control (ABL2) [%] | Percent Control (ACVR1B) [%] | Percent Control (ACVR1) [%] | Percent Control (ACVR2A) [%]
CCn1c(-c2nonc2N)nc2c(C#CC(C)(C)O)nc(OCCNC)cc21.Cl [GSK949675] | 100 | 98 | 100 | 100 | 100 | 100 | 85 | 93 | 100 | 100 | 96 | 87 | 100 | 91 | 97 | 78 | 100 | 100 | 100 | 100
Cl.O=C(Nc1ccc(Oc2ccc3[nH]c(NC(=O)c4ccco4)nc3c2)cc1)Nc1cc(C(F)(F)F)ccc1F [GW683134A] | 100 | 39 | 20 | 53 | 6.8 | 54 | 0.7 | 20 | 22 | 5.5 | 58 | 6.2 | 9.2 | 17 | 7.9 | 21 | 3.2 | 82 | 100 | 100
NS(=O)(=O)c1ccc(N/N=C2\C(=O)Nc3ccc(Cl)cc32)cc1 [GW280670X] | 94 | 100 | 99 | 96 | 100 | 100 | 81 | 100 | 100 | 81 | 100 | 100 | 100 | 100 | 93 | 100 | 100 | 100 | 100 | 100
Cc1cc(O)cc(C)c1/C=C/c1cncc(C(N)=O)c1 [GW435821X] | 100 | 6.8 | 90 | 32 | 37 | 9 | 4.9 | 14 | 15 | 7.9 | 13 | 100 | 85 | 8.8 | 25 | 14 | 47 | 89 | 7.3 | 14
COc1ccc2c(-c3ccnc(Nc4cccc(OC(F)(F)F)c4)n3)cnn2n1 [GW810372X] | 69 | 100 | 100 | 100 | 100 | 100 | 87 | 100 | 97 | 98 | 100 | 100 | 98 | 100 | 100 | 100 | 100 | 100 | 93 | 100
COC(=O)Nc1nc2ccc(Oc3ccc(NC(=O)Nc4cc(C(F)(F)F)ccc4F)cc3)cc2s1.Cl [GW693917A] | 100 | 28 | 4.5 | 36 | 3.6 | 14 | 0 | 15 | 12 | 0 | 32 | 5.1 | 6.7 | 15 | 3.1 | 13 | 2.6 | 100 | 89 | 100
Nc1ncnc2occ(-c3ccc(NC(=O)Nc4cc(C(F)(F)F)ccc4F)cc3)c12 [GW770249X] | 96 | 78 | 67 | 61 | 7.8 | 54 | 2.9 | 72 | 45 | 0 | 92 | 0 | 9.1 | 72 | 0.7 | 56 | 41 | 100 | 100 | 100
O=C1Nc2ccc(C(=O)c3ccco3)cc2C1=Cc1cc(Cl)c(O)c(Cl)c1 [GW406108X] | 30 | 68 | 89 | 79 | 100 | 71 | 60 | 87 | 70 | 71 | 88 | 96 | 78 | 83 | 87 | 76 | 100 | 100 | 89 | 92
CC1=C(C(=O)Nc2ccc3[nH]ncc3c2)C(c2ccc(Cl)c(Cl)c2)CC(=O)N1 (stereo not drawn) [GSK299115A] | 73 | 96 | 100 | 72 | 75 | 74 | 79 | 95 | 87 | 75 | 100 | 83 | 90 | 97 | 74 | 94 | 83 | 100 | 95 | 80
